Consider seven compounds from PubChem BioAssay (NCI).

Some test systems named below: SR leukemia; RPMI-8226 leukemia; OVCAR-8 ovarian; OVCAR-5 ovarian; OVCAR-4 ovarian; SK-OV-3 ovarian; IGROV1 ovarian; OVCAR-3 ovarian; HS 578T breast; NCI/ADR-RES ovarian; T-47D breast; BT-549 breast; MDA-MB-435 melanoma; SW-620 colon; MCF7 breast; HCT-116 colon; HCC-2998 colon; KM12 colon.
What all share (assay): NCI-60 one-dose screen, 48 h (100 = growth as untreated, 0 = no growth, -100 = all killed)
Common to all, as to settings: 10 µM unless noted

Values joined by “and” are separate entries in the source; they are usually repeats but may differ in a detail not shown here. Equal entries are not always repeated. The panel holds about 83,000 compounds, 20% with a hit somewhere; the sample as a whole holds those more often.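 Step 1: grow cells in 96-well plates. Step 2: add test compound at a single concentration. Step 3: incubate 48 h. Step 4: record percent growth.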 Active and inactive are the calls of the source. How the source made its calls: active means growth percent below 10; inactive means the rest.

In the case of `O=C(Cn1cc(CN2CCN(c3ccnc4cc(Cl)ccc34)CC2)nn1)Nc1cccc([N+](=O)[O-])c1`, the growth in the test on SR leukemia was 33% (inactive); in the test with RPMI-8226 leukemia it was 57.6% (inactive); in the test on OVCAR-8 ovarian it was 74.7% (inactive); in the test with OVCAR-5 ovarian, 96.4% (inactive); in the test with OVCAR-4 ovarian, 92.4% (inactive); with SK-OV-3 ovarian, 76.1% (inactive). Also, the growth was -94.7% (active) in the test with IGROV1 ovarian; 87.9% (inactive) in the test with OVCAR-3 ovarian; 82.6% (inactive) in the test with HS 578T breast; 100% (inactive) in the test on NCI/ADR-RES ovarian; 75% (inactive) with T-47D breast; 85.6% (inactive) in the test with BT-549 breast. Further, the growth with MDA-MB-435 melanoma was 98.7% (inactive); in the test on SW-620 colon, 95% (inactive); in the test on MCF7 breast it was 89.1% (inactive); with HCT-116 colon, 101% (inactive); in the test on HCC-2998 colon it was 106% (inactive); with KM12 colon, 85.4% (inactive).
Consider `COc1ccc(/C=N\Nc2nc(SCC(C)C)nc(-c3ccc(OC)cc3)c2C#N)cc1`, for which the growth was 50.3% (inactive) in the test with SR leukemia; 54.6% (inactive) with RPMI-8226 leukemia; 39.2% (inactive) with OVCAR-8 ovarian; 55.5% (inactive) in the test on OVCAR-5 ovarian; -60.3% (active) in the test on OVCAR-4 ovarian; -16.6% (active) in the test with SK-OV-3 ovarian. The growth with IGROV1 ovarian is -16.3% (active); with OVCAR-3 ovarian, 9.64% (active); in the test on HS 578T breast it was 8.52% (active); in the test with NCI/ADR-RES ovarian it was 42.2% (inactive); in the test on T-47D breast, 16.2% (inactive); with BT-549 breast it was 110% (inactive). Besides, the growth is 68.5% (inactive) with MDA-MB-435 melanoma; 51% (inactive) with SW-620 colon; 59.3% (inactive) with MCF7 breast; 2.29% (active) in the test with HCT-116 colon; 64.2% (inactive) in the test on HCC-2998 colon; 62.6% (inactive) in the test with KM12 colon.
Consider `NC(N)=NC(N)=NCCCc1ccco1`, for which the growth in the test on SR leukemia is 110% (inactive); in the test with RPMI-8226 leukemia, 106% (inactive); in the test with OVCAR-8 ovarian, 96% (inactive); with OVCAR-5 ovarian, 114% (inactive); in the test on OVCAR-4 ovarian, 104% (inactive); with SK-OV-3 ovarian it was 103% (inactive). Also, the growth in the test on IGROV1 ovarian was 99.8% (inactive); in the test with OVCAR-3 ovarian it was 102% (inactive); in the test on HS 578T breast, 109% (inactive); with NCI/ADR-RES ovarian it was 103% (inactive); with T-47D breast, 106% (inactive); in the test on BT-549 breast, 115% (inactive). The growth in the test on MDA-MB-435 melanoma is 110% (inactive); with SW-620 colon it was 94.5% (inactive); in the test with MCF7 breast, 106% (inactive); in the test on HCT-116 colon, 108% (inactive); in the test on HCC-2998 colon, 106% (inactive); in the test on KM12 colon it was 101% (inactive).
As for `COc1ccc(-c2nc(Cl)c3c(C)nn(-c4ccc(F)cc4)c3n2)cc1`, the growth was 103% (inactive) in the test with SR leukemia; 102% (inactive) in the test on RPMI-8226 leukemia; 99.2% (inactive) in the test with OVCAR-8 ovarian; 110% (inactive) with OVCAR-5 ovarian; 107% (inactive) in the test with OVCAR-4 ovarian; 102% (inactive) in the test with SK-OV-3 ovarian. In addition, the growth in the test with IGROV1 ovarian was 109% (inactive); with OVCAR-3 ovarian it was 106% (inactive); in the test with HS 578T breast, 103% (inactive); with NCI/ADR-RES ovarian, 112% (inactive); in the test with T-47D breast, 102% (inactive); in the test on BT-549 breast, 123% (inactive). The growth was 112% (inactive) in the test on MDA-MB-435 melanoma; 103% (inactive) in the test with SW-620 colon; 105% (inactive) with MCF7 breast; 96.5% (inactive) with HCT-116 colon; 103% (inactive) with HCC-2998 colon; 104% (inactive) with KM12 colon.
Take `COC(=O)c1nc(-c2ccccc2)oc1S(=O)(=O)N(C)CCO`: the growth with SR leukemia was 8.68% (active); in the test with RPMI-8226 leukemia, 42.4% (inactive); with OVCAR-8 ovarian, 85.6% (inactive); in the test with OVCAR-5 ovarian, 82.5% (inactive); with OVCAR-4 ovarian, 77.4% (inactive); with SK-OV-3 ovarian it was 89.8% (inactive). In addition, the growth in the test on IGROV1 ovarian was 69.2% (inactive); in the test on OVCAR-3 ovarian, 34.7% (inactive); in the test with HS 578T breast it was 99.5% (inactive); with NCI/ADR-RES ovarian, 97.2% (inactive); in the test with T-47D breast, 44.5% (inactive); in the test with BT-549 breast, 72.5% (inactive). Moreover, the growth in the test with MDA-MB-435 melanoma was 60.9% (inactive); with SW-620 colon, 40.4% (inactive); in the test on MCF7 breast, 47.8% (inactive); in the test with HCT-116 colon, 46.7% (inactive); in the test with HCC-2998 colon it was 99.4% (inactive); with KM12 colon, 89.4% (inactive).
`CCCCCCCCCCCCCCCC[N+](C)(C)CCN(Cc1ccc(OC)cc1)c1ncccn1`: the growth is -45.2% (active) and 56.8% (inactive) in the test on SR leukemia; 27.2% (inactive) with RPMI-8226 leukemia; -72.8% (active) and 56.4% (inactive) in the test on OVCAR-8 ovarian; -37% (active) and 67.2% (inactive) in the test with OVCAR-5 ovarian; -8.05% (active) and 31.3% (inactive) with OVCAR-4 ovarian; 14.6% (inactive) and 67.4% (inactive) in the test on SK-OV-3 ovarian. In addition, the growth in the test with IGROV1 ovarian was -70.4% (active); with OVCAR-3 ovarian it was -100% (active) and 45.5% (inactive); with HS 578T breast, -72.9% (active) and 84.5% (inactive); with NCI/ADR-RES ovarian it was 72.2% (inactive) and 105% (inactive); in the test with T-47D breast it was -5.46% (active) and 42.2% (inactive); with BT-549 breast, -75% (active) and 61.8% (inactive). For the same compound, the growth was -96.8% (active) with MDA-MB-435 melanoma; -86% (active) and 76.9% (inactive) in the test on SW-620 colon; 20.1% (inactive) and 47.6% (inactive) with MCF7 breast; -85.6% (active) and -62.4% (active) with HCT-116 colon; -76% (active) and 50.2% (inactive) in the test on HCC-2998 colon; -100% (active) and 33.6% (inactive) in the test on KM12 colon.
Turning to `CN1Cn2c(ccc2C(F)(F)F)C(=O)CS1(=O)=O`, the growth in the test on SR leukemia is 109% (inactive); with RPMI-8226 leukemia it was 109% (inactive); in the test with OVCAR-8 ovarian it was 108% (inactive); with OVCAR-5 ovarian it was 96% (inactive); in the test with OVCAR-4 ovarian, 97.4% (inactive); in the test on SK-OV-3 ovarian it was 106% (inactive). Besides, the growth was 104% (inactive) in the test on IGROV1 ovarian; 112% (inactive) in the test on OVCAR-3 ovarian; 106% (inactive) in the test with HS 578T breast; 103% (inactive) in the test on NCI/ADR-RES ovarian; 115% (inactive) in the test with T-47D breast; 105% (inactive) with BT-549 breast. Further, the growth with MDA-MB-435 melanoma is 103% (inactive); in the test on SW-620 colon, 104% (inactive); with MCF7 breast, 98.4% (inactive); with HCT-116 colon, 94.9% (inactive); in the test on HCC-2998 colon it was 104% (inactive); in the test on KM12 colon it was 110% (inactive).
